Reference: PubChem BioAssay (NCATS)
Results filed as inconclusive are left out. Calls of active or inactive are those of the source. Unless noted, calls follow the shape of the dose curve; as a rule, active = well fitted curve in the direction sought with a large enough effect; inconclusive = small, poorly fitted or top-dose-only effect, or another doubt; inactive = no such curve, though single readings can be large; an effect the other way counts as inactive or inconclusive.

Tests used:
[1] = NS1 protein of Zika virus - qHTS assay to identify small molecule inhibitors in human HEK 293 cells (AID 1347053); details: HEK293 ZIKV MR766 infection, NS1 TR-FRET, 24 h; series mostly up to 46.1 µM; also: nearly all actives have a fitted effect of over 55% in size
How it was run: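 HEK 293 cells pretreated with compound for 1 h, then infected with ZIKV MR766 (MOI 0.5) for 24 h at 37 C. NS1 detected by TR-FRET with two anti-NS1 antibodies; normalized to uninfected (0%) and infected (100%) wells.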

[2] = molecular target: T1, Tyrosine-protein phosphatase non-receptor type substrate 1 (Homo sapiens) + Leukocyte surface antigen CD47 (Homo sapiens) (UniProt P78324+Q08722); test: CD47-SIRPalpha protein protein interaction - LANCE assay qHTS validation (AID 1347057; active = well fitted curve in the direction sought with a large enough effect in the signal ratio, with a control signal flat, not every such curve was filed as active; the % refers to the signal ratio); details: Recombinant CD47-His / biotin-SIRPalpha, TR-FRET ratio; series mostly up to 38.3 µM
How it was run: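 First, His-tagged CD47 and Eu-labelled anti-His antibody met the compound for 30 min; next, site-specifically biotinylated SIRPalpha was added for 30 min; finally streptavidin-APC was added before reading the TR-FRET ratio.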

[3] = molecular target: T1, Tyrosine-protein phosphatase non-receptor type substrate 1 (Homo sapiens) + Leukocyte surface antigen CD47 (Homo sapiens); test: CD47-SIRPalpha protein protein interaction - HTRF assay qHTS validation (AID 1347058; active = well fitted curve in the direction sought with a large enough effect in the signal ratio, not every such curve was filed as active; the % refers to the signal ratio;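 also: recombinant soluble extracellular CD47 with His tag and biotinylated SIRPalpha domains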); details: TR-FRET HTRF CD47-His / biotin-SIRPalpha binding, ratio 665/615; series mostly up to 38.3 µM
How it was run: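 TR-FRET read (Ch1/Ch2 ratio) of soluble extracellular CD47 and Avi-biotinylated SIRPalpha domains in PBS pH 7.4 with 0.05% IGEPAL; 7-point compound titration. Sequential 30 min room-temperature steps; non-biotinylated SIRPalpha as control inhibitor.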

[4] = molecular target: T1, Tyrosine-protein phosphatase non-receptor type substrate 1 (Homo sapiens) + Leukocyte surface antigen CD47 (Homo sapiens); test: CD47-SIRPalpha protein protein interaction - Alpha assay qHTS validation (AID 1347059); details: AlphaScreen CD47-His/biotin-SIRPalpha binding, LOPAC; series mostly up to 38.3 µM;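 also: bead proximity luminescence from CD47 binding SIRPalpha after compound preincubation with SIRPalpha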
How it was run: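 Binding is measured by AlphaScreen proximity: Ni-NTA acceptor beads capture His-CD47, streptavidin donor beads capture biotin-SIRPalpha. Each of three additions (SIRPalpha with compound, CD47, beads) incubates 30 min at room temperature protected from light.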

Measured: Potency

T1 sequence (P78324 whole entry, looked up): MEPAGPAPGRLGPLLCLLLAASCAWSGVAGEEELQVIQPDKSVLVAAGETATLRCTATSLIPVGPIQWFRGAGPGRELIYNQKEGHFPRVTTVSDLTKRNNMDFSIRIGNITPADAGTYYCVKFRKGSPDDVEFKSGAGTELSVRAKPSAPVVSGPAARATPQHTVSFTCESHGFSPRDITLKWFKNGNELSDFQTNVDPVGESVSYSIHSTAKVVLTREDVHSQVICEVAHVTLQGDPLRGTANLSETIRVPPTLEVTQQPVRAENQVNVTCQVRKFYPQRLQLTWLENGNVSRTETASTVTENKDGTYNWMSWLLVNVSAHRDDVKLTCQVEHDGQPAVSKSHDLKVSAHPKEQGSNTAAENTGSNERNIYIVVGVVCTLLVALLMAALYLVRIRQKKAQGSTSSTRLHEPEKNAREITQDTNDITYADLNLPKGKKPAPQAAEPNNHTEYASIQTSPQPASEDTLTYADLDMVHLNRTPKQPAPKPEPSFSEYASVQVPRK
T1 sequence (Q08722 whole entry, looked up): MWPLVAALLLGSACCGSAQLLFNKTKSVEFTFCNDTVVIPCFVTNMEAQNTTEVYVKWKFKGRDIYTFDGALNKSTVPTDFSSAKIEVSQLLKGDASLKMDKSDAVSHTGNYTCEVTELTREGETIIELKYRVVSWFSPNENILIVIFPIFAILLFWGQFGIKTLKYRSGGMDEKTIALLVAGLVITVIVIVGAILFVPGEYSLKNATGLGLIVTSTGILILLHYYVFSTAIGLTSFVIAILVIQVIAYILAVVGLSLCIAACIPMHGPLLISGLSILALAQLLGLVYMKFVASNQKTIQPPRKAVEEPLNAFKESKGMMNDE

CC[C@H]1OC(=O)[C@H](C)[C@@H](O[C@H]2C[C@@](C)(OC)[C@@H](O)[C@H](C)O2)[C@H](C)[C@@H](O[C@@H]2O[C@H](C)C[C@H](NC)[C@H]2O)[C@](C)(O)C[C@@H](C)CN(C)[C@H](C)[C@@H](O)[C@]1(C)O
inactive: [1] | [2] | [3] | [4]

CCCCCCCCCCCCCCCCCCN(CCCCCCCCCCCCCCCCCC)CCCN(CCO)CCO
inactive: [1] | [3] | [4]

CS(=O)(=O)c1ccc(-n2nc(C(F)(F)F)cc2-c2ccc(F)cc2)cc1
inactive: [1] | [2] | [3]

COc1cc(OC)cc(-c2cc3cnc(N)nc3nc2NC(=O)NC(C)(C)C)c1
inactive: [1] | [2] | [3] | [4]

Nc1nc2ccc(Cl)cc2n2c(-c3ccccc3)nnc12
inactive: [1] | [2] | [3]

O=C(CCSCc1ccco1)NNC(=O)N1Cc2ccccc2Oc2ccc(Cl)cc21
inactive: [1] | [2] | [3] | [4]

COc1ccc(NC(=O)/C=C/c2ccc(Cl)cc2)cc1
inactive: [1] | [2] | [4]

COc1ccc(Br)cc1S(=O)(=O)NC(=O)/C=C/c1ccccc1Cc1ccc2ccccc2c1
inactive: [1] | [2] | [3] | [4]

CC[C@H]1OC(=O)[C@H](C)C(O[C@H]2C[C@@](C)(OC)[C@@H](O)[C@H](C)O2)[C@H](C)[C@@H](OC2O[C@H](C)C[C@H](N(C)C)[C@H]2O)[C@](C)(O)C[C@@H](C)CN(C)[C@H](C)[C@@H](O)[C@]1(C)O (stereo partly specified)
inactive: [1] | [2] | [3]
